# Measured values taken from publication PMC4336329 (PLoS ONE, 2015).
# In all, about 310,000 compounds went through this assay and about 14,000 (4.5%) showed an effect of 50% or more. Effects have a minus sign here. For the sample, strong results were picked, then their nearest neighbours and some compounds at random.
# Target: human ether-à-go-go-related gene (hERG) potassium channel (human, UniProt Q12809)
# Test: primary screen, population patch clamp on CHO cells stably expressing hERG; higher = less effect of the substance
# 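Further: peak tail current of the secondary pulse compared with the same well before compound.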
# Sequence of human ether-à-go-go-related gene (hERG) potassium channel (Q12809 whole entry, looked up): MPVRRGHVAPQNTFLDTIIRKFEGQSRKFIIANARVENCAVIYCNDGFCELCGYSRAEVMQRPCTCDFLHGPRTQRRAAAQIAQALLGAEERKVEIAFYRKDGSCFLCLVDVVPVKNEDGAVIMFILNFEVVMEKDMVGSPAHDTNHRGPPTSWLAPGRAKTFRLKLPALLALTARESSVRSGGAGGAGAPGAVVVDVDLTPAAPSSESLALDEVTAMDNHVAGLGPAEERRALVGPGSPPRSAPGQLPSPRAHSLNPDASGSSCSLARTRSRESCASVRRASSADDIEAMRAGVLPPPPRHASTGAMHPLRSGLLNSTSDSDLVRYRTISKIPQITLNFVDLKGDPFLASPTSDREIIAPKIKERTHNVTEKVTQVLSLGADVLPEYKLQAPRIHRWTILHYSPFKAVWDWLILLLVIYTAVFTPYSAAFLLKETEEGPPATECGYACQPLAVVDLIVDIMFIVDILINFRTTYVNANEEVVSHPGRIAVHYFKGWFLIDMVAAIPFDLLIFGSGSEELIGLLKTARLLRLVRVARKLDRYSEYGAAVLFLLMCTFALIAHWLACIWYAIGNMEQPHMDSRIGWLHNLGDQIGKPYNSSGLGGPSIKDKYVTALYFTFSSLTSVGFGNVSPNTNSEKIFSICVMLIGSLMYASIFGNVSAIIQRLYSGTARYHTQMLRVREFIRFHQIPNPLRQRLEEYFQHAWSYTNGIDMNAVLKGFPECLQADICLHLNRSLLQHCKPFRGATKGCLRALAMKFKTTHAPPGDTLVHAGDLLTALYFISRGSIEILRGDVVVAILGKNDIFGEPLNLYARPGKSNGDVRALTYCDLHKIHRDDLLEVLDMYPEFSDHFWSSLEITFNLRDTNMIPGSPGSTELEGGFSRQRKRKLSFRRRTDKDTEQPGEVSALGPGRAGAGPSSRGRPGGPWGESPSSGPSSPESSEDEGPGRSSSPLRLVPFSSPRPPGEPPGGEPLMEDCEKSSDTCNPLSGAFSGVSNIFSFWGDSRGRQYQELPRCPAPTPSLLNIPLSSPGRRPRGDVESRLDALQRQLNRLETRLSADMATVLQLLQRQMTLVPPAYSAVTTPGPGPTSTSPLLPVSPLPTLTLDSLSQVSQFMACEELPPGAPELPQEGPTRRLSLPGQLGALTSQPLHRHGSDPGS
row,Structure (SMILES),"hERG current change (%, negative = inhibition) at 10uM [%]"
1,O=C(CCCn1c(SCC(=O)NCCc2ccccc2)nc2ccccc2c1=O)NCC1CCCO1 (centres unmarked),-22.8
2,Cc1c(NC(=O)c2cnn3cccnc23)c(=O)n(-c2ccccc2)n1C,4.45
3,Cn1c2ccccc2c2c(C(=O)O)cn(C3CCCC3)c(=O)c21,7.78
4,CCN(CC(=O)Nc1c(F)cccc1F)C(=O)CSc1ccc(F)cc1,-14.3
5,Cc1ccc(C)c(C(=O)Nc2c(C(N)=O)oc3ccccc23)c1,5.52
6,CCCN(CCC)CCNC(=O)CCC(=O)Nc1ccc2nc(N3CCN(C)CC3)cc(C)c2c1,17.7
7,COc1ccccc1N1CCN(CC(O)COc2ccc3c(c2)CCC3)CC1.Cl (centres unmarked),-74.2
8,CC1CCN(C(=O)CSc2nnc(-c3ccncc3)n2C)CC1,6.41
9,Cc1cc(F)ccc1N1CCC(N2CCN(C(C)C)C(CCO)C2)CC1 (centres unmarked),-24.7
10,CCSc1nnc(Cn2c(=O)sc3ccccc32)n1-c1ccccc1C,-2.71
11,CC(NC(=O)C1CCCN(C(=O)c2ccc(Cl)cc2)C1)c1cccc(C(F)(F)F)c1 (centres unmarked),-51.2
12,O=C(NC1CCN(Cc2ccccc2)CC1)C1CCN(S(=O)(=O)c2cccc([N+](=O)[O-])c2)CC1,-8.03
13,COc1ccc(NC(=O)c2cc3ccccc3o/c2=N\NS(=O)(=O)c2ccc(C)cc2)cc1,-13.6
14,CC(NC(=O)c1ccco1)C(=O)N1CCN(C(c2ccccc2)c2ccccc2)CC1 (centres unmarked),-15.7
15,CC1CN(CC(=O)Nc2cccc(C(=O)Nc3cccc(C(F)(F)F)c3)c2)CC(C)O1 (centres unmarked),-54.3
16,O=C(CSc1nnc2ccc(-c3cccnc3)nn12)Nc1ccc(F)cc1,-63
17,Cc1ccc(C)c2[nH]c(=O)c(C(c3nnnn3Cc3ccccc3)N3CCc4ccccc4C3)cc12 (centres unmarked),-9.12
18,COCCn1c(SCC(=O)Nc2cc(OC)ccc2OC)nc2c(c1=O)SC(C)C2 (centres unmarked),-18.5
19,Cc1cccc(-c2ccc3ncnc(NCc4cccnc4)c3c2)c1,-70.5
20,Cc1ccc(NC(=O)CSc2nnc(-c3cccnc3)n2-c2ccc(C)cc2)cc1,-21.4
21,Cc1ccc(-c2nnc(SCC(=O)Nc3nc4c(s3)CCCC4)n2C)cc1,6.99
22,CCc1cc2ccc(C)cc2nc1SCC(=O)NNC(=O)c1ccco1,12

row,Structure (SMILES),"hERG current change (%, negative = inhibition) at 10uM [%]"
1,COc1cccc(NC(=S)N(Cc2ccc(Cl)cc2)Cc2ccc(C(=O)O)cc2)c1,25.6
2,COc1ccc(C(=O)Nc2ccc(Br)cn2)cc1S(=O)(=O)N1CCOCC1,-57.9
3,O=C(c1ccncc1)c1ccc(N2CCN(C3CC(=O)N(Cc4cccs4)C3=O)CC2)cc1 (centres unmarked),-79.3
4,COc1cccc(OCCn2cc(C=O)c3ccccc32)c1,15.2
5,Cc1[nH]c2ccc(C(=O)OC(C)C(=O)N(C)c3ccccc3)cc2c1C (centres unmarked),1.13
6,O=C(O)CC(NC(=O)c1ccco1)c1ccco1 (centres unmarked),17.4
7,CCCC(=O)Nc1ccc(C(=O)NCc2ccccn2)cc1,14.2
8,CCc1nn2c(=O)cc(CSCC(=O)Nc3ccccc3F)nc2s1,11.3
9,CN1CCN(CCCN(Cc2ccco2)C(=S)Nc2ccc(Cl)cc2)CC1,-69.6
10,CNC(=S)N1C2CCCC1CC(NC(=O)c1ccc(F)cc1)C2 (centres unmarked),6.93
11,CN(CC(=O)Nc1ccc(S(=O)(=O)N2CCCC2)cc1)Cc1ccc(Cl)cc1Cl,10.8
12,CCc1ccc2nc(N(CCCN(C)C)C(=O)c3ccc4c(c3)OCCO4)sc2c1.Cl,-48.3
13,Cc1ccccc1-n1nc2c(c1NC(=O)c1ccc3c(c1)OCO3)CS(=O)(=O)C2,-17.6
14,O=C(COc1ccc(C(=O)NCc2cccnc2)cc1)Nc1cccc(C(F)(F)F)c1,-60.6
15,O=C(CCNC(=O)c1ccc(Br)cc1)Nc1cccc(S(=O)(=O)N2CCCCCC2)c1,-34.1
16,CCOC(=O)CSc1nnc(-c2cccc(Cl)c2)n1CC,-3.47
17,CC1(C)CC(N2CCC(=O)NC2=S)CC(C)(C)N1,3.04
18,Cc1ccc(C(=O)N/C(=C/c2cccs2)C(=O)N2CCCCCC2)cc1,-46
19,Cc1cccc(C(=O)NNS(=O)(=O)c2ccccc2[N+](=O)[O-])c1,1.16
20,COc1ccc(CCC(=O)N2CCCc3ccccc32)cc1,6.02
21,CN1CCN(c2ccc(Cl)cc2NC(=O)c2ccc(S(=O)(=O)N(C)C)cc2)CC1,1.58
22,Cc1ccc(-n2c(SCC(=O)NCC3CCCO3)nnc2-c2ccoc2C)cc1 (centres unmarked),-55.6

row,Structure (SMILES),"hERG current change (%, negative = inhibition) at 10uM [%]"
1,O=C(c1ccco1)N1CCN(c2ccnc3cc(Cl)ccc23)CC1,-71.5
2,Cc1cccc(C)c1NC(=O)CNC(=O)CN1C(=O)NC2(CCc3ccccc32)C1=O (centres unmarked),1.69
3,S=C(NCc1ccco1)Nc1cccc(Cl)c1Cl,-3.13
4,CCN(Cc1ccccc1)c1ccc(/C=N/N=C(N)N)cc1,-25
5,CN(C)C1(CNC(=O)c2ccc(Cl)c(S(=O)(=O)NCc3ccco3)c2)CCCCC1,-37.3
6,Cn1c(SCC(=O)N2CCOCC2)nc2c(c1=O)SCC2,15.8
7,CN1CCN(Cc2nc3ccccc3c(=O)n2Cc2nc(-c3ccccc3F)cs2)CC1,-71
8,Cc1ccccc1OCC(=O)Nc1ccc(N2CCN(C)CC2)c(Cl)c1,-68.8
9,CCOC(=O)N1CCN(c2nc(-c3cccc(OC)c3)cc(C(F)(F)F)n2)CC1,6.67
10,CCOC(=O)CN1C(=O)S/C(=C/c2ccc(N3CCCCC3)o2)C1=O,13.1
11,Clc1ccccc1OCCCCn1ccnc1,-2.93
12,COc1ccc(-c2ccnc3ncnn23)cc1,-9.61
13,Cc1ccc(CN2CCN(CC(=O)N=Nc3c(O)[nH]c4ccccc34)CC2)cc1,-73.5
14,COc1ccc(N2CCN(c3ccc(NC(=O)C4CCCCC4)cc3C#N)CC2)cc1,15.2
15,Cc1ccc(F)cc1NC(=O)c1sc2ncn(CC(=O)N3CCN(c4ccccn4)CC3)c(=O)c2c1C,-5.06
16,Cl.Fc1ccc(OCCCCN2CCOCC2)cc1,-4.81
17,CCCN1CNC(=S)N(Cc2ccccc2)C1,12.2
18,O=C(Nc1ccccc1OC(F)F)c1cc2c(s1)CCC2,-16.4
19,C=CCC(=O)N1CCCC(CO)(Cc2ccc(F)cc2F)C1 (centres unmarked),0.892
20,O=C(CSc1nc(=O)n(CCCN2CCOCC2)c2c1CCCC2)Nc1ccc(F)cc1,-43.7
21,COc1cc2c(cc1OC)C(c1ccc(Br)cc1)N(C(=O)c1ccccc1C(=O)O)CC2 (centres unmarked),9.72
22,COc1ccccc1NS(=O)(=O)c1ccc(-c2cc(C)no2)s1,-69.5

row,Structure (SMILES),"hERG current change (%, negative = inhibition) at 10uM [%]"
1,CSc1ccc(-c2sc(Nc3ccccc3)n[n+]2-c2ccc(F)cc2)cc1.[Cl-],1.55
2,COc1ccc2c(c1)c(C(=O)CN1CCC3(CC1)OCCO3)c(C)n2Cc1ccccc1,-53
3,OCCCn1c(CCNc2nc(-c3ccc(Cl)cc3)cs2)nc2cc(C(F)(F)F)ccc21,-0.705
4,Cc1ccc(OCCC(=O)OCC(=O)Nc2cc(S(=O)(=O)N(C)C)ccc2C)cc1,-26.6
5,CCS(=O)(=O)c1ccc(-c2cccc(NC(=O)COc3ccccc3)c2)nn1,6.57
6,CC1=NN(Cc2ccccc2)C(=O)C1,-0.313
7,CCn1c2ccccc2c2cc(CC(N)=O)ccc21,5.3
8,c1ccc(-c2nnc3ccc(N4CCC5(CC4)OCCO5)nn23)cc1,-46.8
9,CCN1CCSc2ccc(C(=O)NCc3ccccc3F)cc21,-20.8
10,COc1ccc(NC(=S)N(CCCN2CCCC2)Cc2ccco2)cc1,-39.4
11,CCc1ccc(-c2nc(CN3CCC(C(=O)N4CCN(c5ccccn5)CC4)CC3)c(C)o2)cc1,-68.5
12,CCn1ccnc1CN1CCN(CCC(C)C)C(CCO)C1 (centres unmarked),18.9
13,Cn1c(=O)c2c(nc(NC3CCCCC3)n2Cc2ccccc2)n(C)c1=O,14.2
14,CN(C)S(=O)(=O)c1ccc(C(=O)OCc2ccc([N+](=O)[O-])cc2)cc1,17.6
15,COC(=O)c1ccc(CN2CCCC(CO)(Cc3ccccc3F)C2)cc1 (centres unmarked),-32.7
16,Cc1ccc(Cc2nnc3n(-c4cccc(C)c4)nc(C(=O)c4ccccc4)n3c2=O)cc1,-3.85
17,Cc1c(Cl)ccc2c1NC(=O)C21NC(CCC(N)=O)[C@H]2C(=O)N(c3ccc(Cl)cc3)C(=O)[C@H]21 (some centres unmarked),7.5
18,COc1ccc(C(=O)NCCS(=O)(=O)NCCc2ccccc2)cc1,-13.2
19,Cc1cc(-c2nc(C)c(C(=O)NNS(=O)(=O)c3ccccc3)s2)no1,11.9
20,CN(C)CCCNC(=O)/C(=C\c1ccc(-c2cccc([N+](=O)[O-])c2)o1)NC(=O)c1ccccc1,-81.2
